# About 83,000 compounds went through this panel and 20% of them were active in at least one assay; those are over-represented in the sample as a whole.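 Percent growth is the endpoint: 0 to 100 indicates growth inhibition (40 means 60% inhibition), 0 means no net growth, and negative values indicate cell death.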 Calls of active or inactive are those of the source. The calls were made as follows: active = growth percent below 10; inactive = the rest.
# Test system: HL-60(TB) leukemia
# Assay: NCI-60 one-dose screen, 48 h (100 = growth as untreated, 0 = no growth, -100 = all killed)
# Details: 10 µM unless noted
row,Structure (SMILES),growth
1,COCn1c(C(=O)OC)cc2oc(/C=C3/SC(=S)N(N)C3=O)cc21,76.9% (inactive)
2,N#CN1CC[C@H](C(=O)Nc2cc3cc(C(N)=O)ccc3cn2)C1,-37.1% (active)
3,O=C1c2ccccc2C(=O)c2c1cccc2-n1nnc2ccccc21,82.1% (inactive)
4,O=S(=O)(Nc1ccc(OC(F)F)cc1)c1ccc(-c2cnc(C3CC3)o2)cc1,64.7% (inactive)
5,O=C(OCc1ccc2c(Cl)cc(Cl)c(O)c2n1)N1CCNCC1,64.5% (inactive)
6,CNc1ccc(CSc2ccc(Cl)cc2)cc1,5.59% (active)
7,COc1ccccc1C1=C(Br)C(=O)c2nc(C)ccc2C1=O,44.4% (inactive)
8,O/N=C/c1cccs1,95.3% (inactive)
9,C=C1C(=O)O[C@H]2[C@H]1CC/C(CNC(=O)CCc1ccc(OC)cc1)=C\CC[C@@]1(C)O[C@@H]21,3.96% (active)
10,COc1ccc(N2CCN(c3nc(-c4ccccc4)c(C#N)c(=O)[nH]3)CC2)cc1,55.2% (inactive)
11,Oc1c(N=Nc2nn[nH]n2)ccc2ccccc12,98.2% (inactive)
12,COc1cccc(-c2nc3sccn3c2-c2ccnc(NCCNS(=O)(=O)c3c(Cl)cccc3Cl)c2)c1,25.9% (inactive)
13,COc1ccc(-c2nc3sc(-c4ccccc4)cn3n2)cc1,67.4% (inactive)
14,CCN(CC)CC(O)c1cc(-c2ccc(Cl)cc2)nc2cc(Cl)ccc12 (stereo not given),17.9% (inactive)
15,Cc1ccc(C2CC(c3cccc(Nc4ccncc4)c3)=Nc3c(N)nc(N)nc3N2)cc1 (stereo not given),33.7% (inactive)
16,O=C(/C=C/c1ccco1)c1ccccc1O,92.5% (inactive)
17,CCN(CC)CC(=O)Nc1ccc2ncnc(Nc3ccc(Oc4cccc(F)c4)c(Cl)c3)c2c1,16.2% (inactive)
18,O=S(=O)(NCCNc1cc(-c2cn(-c3ccccc3)nc2-c2cccc(O)c2)ccn1)c1ccc(C(F)(F)F)cc1,8.76% (active)
19,COc1cc(/C=C/c2ccnc3ccccc23)cc(OC)c1OC,15.7% (inactive)
20,COc1cc(/C=C/C(=O)N2CCN(C(=O)/C=C/c3cc(OC)c(OC)c(OC)c3)CC2)cc(OC)c1OC,91.7% (inactive)

row,Structure (SMILES),growth
1,O=C1c2ccccc2OC=C(c2ccccc2)N1CCCCNc1ccc(F)cc1,45.3% (inactive)
2,N=C(N)c1ccc(-c2ccc(-c3ccc4ccccc4c3)s2)cc1,86.7% (inactive)
3,c1ccc2c(c1)Cc1ccccc1N2CCN1CCCCC1,85.1% (inactive)
4,N#Cc1c(Cl)nc(SCC2CO2)nc1-c1ccccc1 (stereo not given),105% (inactive)
5,CCc1cccc(C)c1NC(=O)c1sc2nc3c(cc2c1N)CCCCC3,-10.5% (active)
6,CC(C)(C)n1cc(-c2ccnc(NCCNS(=O)(=O)c3ccc(F)cc3)c2)c(-c2cccc(O)c2)n1,46.6% (inactive)
7,O=C1CC(C(F)(F)F)Cc2nc3ccc(Br)cc3cc21 (stereo not given),89.8% (inactive)
8,COc1ccc2c(c1)Oc1nc(N)c(C#N)c(N)c1C2Sc1ccc(SC)cc1 (stereo not given),-22.3% (active)
9,COc1ccc2c(c1)[nH]c(=O)c1c3cccc(F)c3cn21,11.2% (inactive)
10,CN(C)CC1CCC(CN(C)C)C1=O (stereo not given),84.2% (inactive)
11,O=c1c2cccc3c(Nc4c(F)cccc4F)ccc(c32)c2nc3ccccc3n12,85.9% (inactive)
12,CC1=C(C(=O)Nc2nc(-c3ccc(Cl)cc3)cs2)[C@H](c2ccc(O)cc2)NC(=O)N1,98.7% (inactive)
13,COc1c(N2CC3CCCN(C(C)=O)C3C2)c(F)cc2c(=O)c(C(=O)N[C@H]3C(O)[C@@H](O)C(CO)O[C@H]3O)cn(C3CC3)c12 (stereo not given in full),103% (inactive)
14,O=C(Nc1cccc2[nH]c(C(F)(F)F)nc12)c1ccc(F)cc1,49.6% (inactive)
15,COc1ccc(C2CC(c3ccc(OC)c(OC)c3)=NN2C(=O)c2cc(OC)c(OC)c(OC)c2)c(OC)c1 (stereo not given),84% (inactive)
16,CCCCC1=C(Br)C(=O)c2nc(C)ccc2C1=O,77% (inactive)
17,Cc1c(Cl)cccc1NC(=O)CN1CCOCC1,81.7% (inactive)
18,O=C(Cc1ccc(F)cc1)c1ccccc1,108% (inactive)
19,Oc1ccccc1-c1nc2ccccn2c1NCCN1CCOCC1,102% (inactive)
20,O=C(Nc1ccc(-n2cc(-c3ccncc3)c(-c3ccc(Cl)c(O)c3)n2)cc1)c1cc(Cl)cc(Cl)c1,8.45% (active)

# Source: PubChem BioAssay (NCI)
